# NR0B1 inh: DAX1 (NR0B1) inhibitors, primary screen, cell-based, HEK293, Gal4-DAX1, luciferase luminescence; AID 504766, 2011; 340,000 compounds, 0.99% hits; HEK293 Gal4-DAX1 luciferase reporter; Nuclear receptor subfamily 0 group B member 1 (Homo sapiens), P51843; inhibition, % at 6.75 µM;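 active = inhibition above the mean over all tested compounds plus 3 SD, cut at about 4.2% in these data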;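 also: 0% = DAX1-transfected cells with DMSO and 100% = empty-vector control cells with DMSO; inhibition shows as a rise in luminescence from relieved DAX1 repression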
# HSF1 inh: HSF1 inhibitors in luciferase reporter cells, primary screen, cell-based, NIH3T3, luminescence; NIH3T3-HGL HSE-luciferase, MG132-induced, luminescence 8 h; active compounds read low; AID 2098, 2009; 300,000 compounds, 0.77% hits; activity change, negative = inhibition, % at 7.5 µM (by protocol);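 active = more than half of replicate wells show activity change below -50%, luminescence cut by over half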;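 also: luciferase reports HSF-1 transcriptional activity via heat shock element; 0% = median of DMSO wells and -100% = zero luminescence signal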
# AHR activator: AHR activators, primary screen, cell-based, luminescence, luciferase reporter, human; AHR-responsive luciferase reporter cells; AID 2796, 2010; activation, % at 5 µM; 320,000 compounds, 2.5% hits; in the data active = activation above about 47%;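 also: 0% = vehicle wells and 100% = reference agonist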
# Target sequence (P35869 whole entry, looked up): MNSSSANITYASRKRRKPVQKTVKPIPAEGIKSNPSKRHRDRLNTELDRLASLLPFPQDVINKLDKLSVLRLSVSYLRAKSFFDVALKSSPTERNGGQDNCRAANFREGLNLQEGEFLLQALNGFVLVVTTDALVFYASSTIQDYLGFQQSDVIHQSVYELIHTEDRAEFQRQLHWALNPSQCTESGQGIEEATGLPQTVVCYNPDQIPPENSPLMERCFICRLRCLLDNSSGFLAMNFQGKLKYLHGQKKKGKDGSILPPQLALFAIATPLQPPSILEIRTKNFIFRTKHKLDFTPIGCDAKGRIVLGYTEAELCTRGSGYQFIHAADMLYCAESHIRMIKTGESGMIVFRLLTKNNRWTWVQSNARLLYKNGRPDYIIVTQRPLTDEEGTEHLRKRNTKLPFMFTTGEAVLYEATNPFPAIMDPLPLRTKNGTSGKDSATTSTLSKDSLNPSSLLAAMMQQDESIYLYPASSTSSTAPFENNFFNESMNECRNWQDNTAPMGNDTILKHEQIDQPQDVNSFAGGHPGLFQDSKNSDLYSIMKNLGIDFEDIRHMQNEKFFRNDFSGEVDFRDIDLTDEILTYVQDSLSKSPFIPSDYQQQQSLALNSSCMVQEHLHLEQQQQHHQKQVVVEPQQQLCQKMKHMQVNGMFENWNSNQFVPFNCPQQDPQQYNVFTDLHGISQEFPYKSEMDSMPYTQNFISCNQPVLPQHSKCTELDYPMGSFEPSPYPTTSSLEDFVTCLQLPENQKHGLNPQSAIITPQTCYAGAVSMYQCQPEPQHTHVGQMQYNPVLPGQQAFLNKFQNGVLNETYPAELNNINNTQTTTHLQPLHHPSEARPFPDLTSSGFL
# HSP90 refold inh: HSP90 inhibitors, primary screen, cell lysate, luminescence. Rabbit reticulocyte lysate, luciferase refolding luminescence, 3 h. inhibition, % at 5.6 µM. 290,000 compounds, 0.91% hits. AID 1789, 2009;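 active = inhibition above the screen-wide mean plus 3 SD, computed separately per campaign, cut at about 16% in these data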;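 also: 0% = DMSO wells and 100% = 60 µM geldanamycin wells; inhibitors lower the luminescence because luciferase stays unfolded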
# HSF1 activator: HSF-1 activators, primary screen, NIH3T3-HGL cells, MG132 stress, luminescence, single point; NIH3T3-HGL HSF-1 luciferase reporter, 8 h; 100% = twice DMSO control signal; AID 504408, 2011; 300,000 compounds, 1.7% hits; activation, % at 9 µM;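 active = mean replicate activation of at least 50% with a set share of replicates each reaching 50%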;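 also: 0% = median of the neutral control wells and 100% = twice that signal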
# FXN GAA850 act: FXN promoter activators, primary screen, cell-based, luciferase luminescence, HEK293 lucGAA850; HEK293 lucGAA850 FXN promoter luciferase reporter, 24 h; percent of 10 µM SAHA response; activation, % at 6 µM; 360,000 compounds, 0.56% hits; AID 540364, 2011;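 active = activation above the average of all compounds screened plus 3 SD, cutoff fixed separately per campaign, cut at about 7.5% in these data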;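 also: 0% = DMSO wells and 100% = 10 µM SAHA wells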
# * = called active by the depositor; ? = inconclusive; . = no result shown. This is a sample that favours compounds with a hit; in the whole collection about 5.9% have one here.
SMILES,NR0B1 inh,HSF1 inh,AHR activator,HSP90 refold inh,HSF1 activator,FXN GAA850 act
Nc1c(C(=O)Nc2ccccc2Cl)nnn1-c1ccc2c(c1)OCCO2,2,36,-5,-2,58*,2
O=C1[C@H]2CCCC[C@H]2C(=O)N1CCCCN1CCN(c2nsc3ccccc23)CC1,-1,2,5,.,-12,0
Cc1cccc2nnc(-c3ccccc3)n12,0,.,.,.,.,2
CCC(=O)NC1=C(Nc2ccc(N)cc2)C(=O)c2ccccc2C1=O,3,24,55*,0,29,8
Cc1ccc(S(=O)(=O)CCC(=O)OCC(=O)N2c3ccccc3NC(=O)C2(C)C)cc1,2,-7,2,.,3,1
CCOC(=O)C1(C)NC(c2cc(OC)c(OC)c(OC)c2)C2C(=O)N(CC)C(=O)C21 (stereo not given),1,1,71*,3,-8,0
O=C(NCCOc1ccccc1Cl)c1ncn[nH]1,1,2,5,-1,-4,0
COc1ccccc1CN1CC(C(=O)NCCc2ncccc2C)CCC1=O (stereo not given),1,31,.,-2,79*,0
N#C/C(=C(/O)c1ccc(Br)s1)c1nc2ccccc2[nH]1,-1,-3,11,-3,4,-3
NC(=O)C1CCN(CCC(=O)Nc2ccc(F)c(F)c2)CC1,1,-12,-2,0,-6,3
COc1ccc(C)cc1NC(=O)C(=O)NCc1ccncc1,1,-5,50*,-3,-24,-2
COc1ccc(OC)c2c1sc(=NC(=O)c1ccco1)n2C,1,1,51*,0,-4,5
CC(NS(=O)(=O)c1ccc(N)cc1)C1CC2CCC1C2 (stereo not given),2,-12,-1,7,-23,0
COc1ccc(C(=O)NC(=S)NNC(=O)c2cnccn2)cc1OC,4.9*,-7,1,-1,-8,-1
CC(C)C(=O)NC(=S)Nc1ccc(CN2CCOCC2)cc1,-1,2,0,0,3,4
FC(F)Oc1ccc(-c2csc(=Nc3cccnc3)n2CC2CCCO2)cc1 (stereo not given),-3,-6,48*,-6,-9,-1
COc1ccc([N+](=O)[O-])cc1NCc1c(F)cccc1F,3,.,.,.,.,0
O=C(NCCC1=CCCCC1)c1ccc(F)cc1,-1,6,5,38*,43,-4
O=C(Cc1ccccc1)c1ccc(O)cc1,1,.,.,.,.,4
COc1ccc(N(C(=O)CNC(=O)c2ccco2)C(C(=O)NCC2CCCO2)c2ccc(OC)c(OC)c2)cc1 (stereo not given),0,-4,0,1,-16,-1
COc1ccc(/C=C/c2ccc3cccc(O)c3n2)cc1Br,1,-11,0,0,-8,1
COc1ccc(/C(C)=N/NC(=S)NCc2ccco2)cc1,0,48,63*,2,73*,2
O=C(Cc1ccccc1)Nc1ccc(SC(F)F)cc1,4.3*,18,2,-5,40,5
COCC(=O)n1nc(-c2ccccc2)nc1NCc1cccs1,5.2*,.,.,2,.,6
Cc1ccccc1NC(=O)c1nc[nH]c1C(=O)NCc1ccccc1,-1,22,9,3,59*,0
SMILES,NR0B1 inh,HSF1 inh,AHR activator,HSP90 refold inh,HSF1 activator,FXN GAA850 act
COc1ccccc1CCNC(=O)C1CCC(=O)N(Cc2ccccc2OC)C1 (stereo not given),0,9,4,-3,15,2
O=[N+]([O-])C(=C1NCCN1)C(Cl)=C(Cl)Cl,2,-1,4,-1,-2,-1
COc1ccc2[nH]c3c(c2c1)CCN1C(=O)C(CC(=O)NCCCn2ccnc2)C[C@H](C(=O)N2CCCCC2)[C@@]31C (stereo not given in full),0,.,.,.,.,1
COc1ccc(CNC(=O)c2cc(C)nn2-c2ccccc2)cc1,6.7*,6,6,3,7,0
O=C(Cc1ccc(Cl)cc1)c1ccc(O)cc1,4.9*,22,1,-3,52*,3
O=C1COc2ccc(C(=O)C[n+]3cccc(O)c3)cc2N1,1,-3,-3,2,0,0
S=C(NCCc1ccccn1)Nc1ccccc1Cl,0,-6,-2,3,14,0
Nc1ccc2c(c1)C(=O)C(=O)c1ccccc1-2,-4,-95*,-16,16*,-95,-15
Cc1cc(C)cc(NC(=O)Nc2cccc(S(N)(=O)=O)c2)c1,.,?,58*,0,-41,2

# Assay outcomes as filed in PubChem.
